Results on 40 compounds are retold here after PubChem BioAssay.

Results with a measured potency or affinity are listed apart. Calls of active or inactive are those of the source.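 The calls were made as follows: active = a dose-response fit showing signal loss, with half-maximal concentration no higher than twice the top tested dose; inconclusive = flat fit between 30% and 70% signal loss, or poor fit; inactive = the rest.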

The assay can be described thus: viability loss in HepG2 hepatoma cells – cell-based, cherry-picks, set 2, cytotoxicity control, dose response (AID 687002). The note with it: ATP luminescence (CellTiter-Glo), 48 h; series mostly up to 26 µM; activity change, negative = cytotoxicity: at the top concentration.
On to `COC(=O)C1=C(C)N(Cc2ccccc2)C(=S)N[C@H]1c1cccc(C(F)(F)F)c1`, for which the “activity change, negative = cytotoxicity” value was 0.128% (inactive).

Consider `COC(=O)C1=C(C)N(CC(C)C)C(=S)NC1c1ccc(-c2ccccc2)cc1` (stereo not given), for which the outcome was inactive.

On to `COC(=O)C1=C(C)N(Cc2ccccc2)C(=S)NC1c1cccc(OC)c1` (stereo not given), for which the compound was called inactive.

As for `S=C(Nc1ccccc1)Nc1cc(Cl)ccc1Oc1ccccc1`, the “activity change, negative = cytotoxicity” value is -7.82% (inactive).

With `COC(=O)C1=C(C)N(Cc2ccc(Cl)cc2)C(=S)NC1c1ccc(OC)cc1` (stereo not given), the “activity change, negative = cytotoxicity” value was -2.14% (inactive).

For the compound `Cc1c(C(=O)NC(=S)Nc2ccccc2N2CCCC2)cccc1[N+](=O)[O-]`, the “activity change, negative = cytotoxicity” value was -9.64% (inactive).

With `COC(=O)C1=C(C)N(CC(C)C)C(=S)NC1c1cccc(F)c1` (stereo not given), the compound was classed as inactive.

On to `CC(C)c1ccccc1NC(=S)NN(Cc1ccccc1)c1ccccc1`, for which the “activity change, negative = cytotoxicity” value was 4.5% (inactive).

As to `COC(=O)C1=C(C)N(Cc2ccccc2)C(=S)N[C@H]1c1cccc(F)c1`, the “activity change, negative = cytotoxicity” value was -22% (inactive).

Turning to `S=C(Nc1ccccc1Oc1ccccc1)Nc1cccc(Cl)c1Cl`, the “activity change, negative = cytotoxicity” value is -1.17% (inactive).

Consider `O=C(CN(c1ccc(F)cc1)S(=O)(=O)c1ccccc1)N1CCOCC1`, for which the “activity change, negative = cytotoxicity” value is 6.48% (inactive).

As to `Cc1ccc2nc(C)c3c(c2c1)OC(C(C)(Cl)Br)C3` (stereo not given), the “activity change, negative = cytotoxicity” value was 3.11% (inactive).

For `CCc1ccc(C(C)NC(=S)NCc2ccc(F)cc2)cc1` (stereo not given), the “activity change, negative = cytotoxicity” value is -4.57% (inactive).

Regarding `COc1cc(OC)c(N(C)C(=O)c2cn(C)c(=O)c3cc(OC)c(OC)cc23)cc1Cl`, the “activity change, negative = cytotoxicity” value is -28.8% (inactive).

Take `C[C@H](CO)N1C[C@H](C)[C@@H](CN(C)Cc2ccc(Oc3ccccc3)cc2)Oc2ccc(NS(=O)(=O)c3cn(C)cn3)cc2CC1=O`: the “activity change, negative = cytotoxicity” value is 9.72% (inactive).

Turning to `COC(=O)C1=C(C)N(Cc2ccc(F)cc2)C(=S)NC1c1cccc(Cl)c1` (stereo not given), the compound was classed as inactive.

Regarding `COC(=O)C1=C(C)N(Cc2ccc(F)cc2)C(=S)NC1c1ccc(Cl)cc1` (stereo not given), the “activity change, negative = cytotoxicity” value is -4.52% (inactive).

Turning to `COC(=O)C1=C(C)N(Cc2ccc(Br)cc2)C(=S)NC1c1ccc(OC)cc1` (stereo not given), the compound was classed as inactive.

`Cc1cc(Cl)ccc1NC(=S)NCc1ccc(F)cc1`: the “activity change, negative = cytotoxicity” value was -8.68% (inactive).

Consider `O=C(CSc1ncnc2c1cnn2-c1cccc(Cl)c1)NCC1CCCO1` (stereo not given), for which the “activity change, negative = cytotoxicity” value was -4.41% (inactive).

As for `COC(=O)C1=C(C)N(Cc2ccc(Cl)cc2)C(=S)NC1c1ccccc1` (stereo not given), the “activity change, negative = cytotoxicity” value was 0.924% (inactive).

With `COc1ccccc1C#Cc1ccc2c(c1)O[C@H](CN(C)C(C)=O)[C@H](C)CN([C@@H](C)CO)S2(=O)=O`, the “activity change, negative = cytotoxicity” value is 2.5% (inactive).

As for `NC(=S)N/N=C/c1ccc(-c2cc(Cl)ccc2Cl)o1`, the “activity change, negative = cytotoxicity” value is 1.76% (inactive).

As for `COc1ccc(C(=O)NC(=S)Nc2ccccc2N2CCOCC2)cc1[N+](=O)[O-]`, the “activity change, negative = cytotoxicity” value is -2.32% (inactive).

As to `CC(C)CC1(C)N=C(c2ccccc2)C(=S)N1` (stereo not given), the “activity change, negative = cytotoxicity” value was -15.2% (inactive).

On to `COC(=O)C1=C(C)N(Cc2ccc(Cl)cc2)C(=S)NC1c1cccc(Cl)c1` (stereo not given), for which the “activity change, negative = cytotoxicity” value is 13.3% [at 23.5 µM] (inactive).

`COc1ccc(N2CCN(C(=O)Cc3cccs3)CC2)cc1`: the “activity change, negative = cytotoxicity” value is -4.23% (inactive).

For the compound `CCCOc1ccc(CNC(=S)NCc2ccc(OC(C)C)cc2)cc1`, the “activity change, negative = cytotoxicity” value is -19.7% (inactive).

`O=C(COC(=O)CCC1CCCC1)Nc1nc2c(F)c(F)c(F)cc2s1`: the “activity change, negative = cytotoxicity” value was -5.42% (inactive).

As to `O=C(NC(=S)Nc1cc(Cl)ccc1N1CCOCC1)c1ccccc1[N+](=O)[O-]`, the “activity change, negative = cytotoxicity” value was -19.4% (inactive).

With `S=C(NCc1ccccc1)NCC1COc2ccccc2O1` (stereo not given), the “activity change, negative = cytotoxicity” value is -4.83% (inactive).

On to `COC(=O)C1=C(C)N(Cc2ccc(F)cc2)C(=S)NC1c1ccccc1` (stereo not given), for which the “activity change, negative = cytotoxicity” value is 34.1% [at 28.5 µM] (inactive).

Turning to `Cc1cc(C)c(NC(=O)C2CCCN2CCC(C)C)c(C)c1` (stereo not given), the “activity change, negative = cytotoxicity” value is 0.024% (inactive).

For the compound `O=C(NC(=S)NCC1COc2ccccc2O1)c1ccc(Cl)cc1` (stereo not given), the “activity change, negative = cytotoxicity” value is 1.09% [at 35 µM] (inactive).

Take `COc1cccc(NC(=S)N2CCC(Cc3ccccc3)CC2)c1`: the “activity change, negative = cytotoxicity” value is -9.94% (inactive).

For the compound `COC(=O)C1=C(C)N(Cc2ccc(F)cc2)C(=S)NC1c1ccc(F)cc1` (stereo not given), the “activity change, negative = cytotoxicity” value was 3.13% (inactive).

`Cc1ccc(C(=O)NC(=S)Nc2ccccc2N2CCCC2)cc1[N+](=O)[O-]`: the “activity change, negative = cytotoxicity” value was -2.48% (inactive).

Consider `COC(=O)C1=C(C)N(Cc2ccc(F)cc2)C(=S)NC1c1cccc(Br)c1` (stereo not given), for which the “activity change, negative = cytotoxicity” value was -3.2% [at 23.5 µM] (inactive).

In the case of `O=C(C[C@H]1CC[C@@H]2[C@H](COC[C@@H](O)CN2C(=O)c2cnccn2)O1)NCc1ccc(Oc2ccccc2)cc1`, the “activity change, negative = cytotoxicity” value is -3.21% (inactive).

As to `COc1cccc(C(=O)NC(=S)Nc2ccccc2N2CCOCC2)c1`, the “activity change, negative = cytotoxicity” value is -7.03% (inactive).
